Source: PubChem (several laboratories)
Rows were chosen to be rich in hits. Some 2.7% of all compounds tested hit in one or more screens of this group.
CHT inh: inhibitors of human choline transporter CHT; Q9GZV3; CHT-expressing cells, membrane potential dye, choline response; hits give low values; B-score at 10 µM; 310,000 tested, 0.86% active; AID 488975;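 active means B-score over 3 SD under the library average, and starting fluorescence ratio not unusually high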;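 further: choline stimulus applied at its EC90 after an EC20 pre-addition; B-score computed on integrated fluorescence ratio after choline addition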
Target sequence (Q9GZV3 whole entry, looked up): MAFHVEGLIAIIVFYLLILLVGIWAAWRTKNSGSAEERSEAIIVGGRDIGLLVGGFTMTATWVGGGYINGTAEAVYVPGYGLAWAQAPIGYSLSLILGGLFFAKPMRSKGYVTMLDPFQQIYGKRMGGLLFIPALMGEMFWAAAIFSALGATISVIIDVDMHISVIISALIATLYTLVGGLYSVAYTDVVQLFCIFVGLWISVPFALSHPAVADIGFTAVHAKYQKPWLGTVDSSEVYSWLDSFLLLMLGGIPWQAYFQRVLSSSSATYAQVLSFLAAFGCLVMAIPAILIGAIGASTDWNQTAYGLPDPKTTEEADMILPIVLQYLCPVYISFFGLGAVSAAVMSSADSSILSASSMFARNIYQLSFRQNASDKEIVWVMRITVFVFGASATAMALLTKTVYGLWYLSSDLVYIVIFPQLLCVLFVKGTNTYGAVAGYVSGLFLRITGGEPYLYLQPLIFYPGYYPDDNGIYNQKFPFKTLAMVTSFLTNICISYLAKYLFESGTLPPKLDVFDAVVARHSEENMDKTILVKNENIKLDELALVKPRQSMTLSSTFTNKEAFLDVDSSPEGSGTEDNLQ
IDE act: activators of human insulin-degrading enzyme in cells; 340,000 tested, 0.073% active; HEK cells, FAbeta-B cleavage, fluorescence polarization; 0% vehicle, 100% cell-free pure enzyme wells; P14735; activation, % at 5.96 µM;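 active means activation above the mean of all tested compounds plus 3 SD, set per screening campaign, cut at about 17% in these data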
IDE cell inh: cellular human IDE inhibition; P14735; HEK cells, FAbetaB cleavage, fluorescence polarization; inhibition, % at 5.59 µM; 320,000 tested, 0.41% active;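 active means percent inhibition above the average of all tested compounds plus 3 SD, set per screening campaign, cut at about 16% in these data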;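 further: IDE supplied by intact live HEK cells; FP after avidin binding of uncleaved biotin substrate so inhibition keeps polarization high; 0% = DMSO wells and 100% = 60 µM reference IDE inhibitor Ii1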
TMEM16A act: activates or potentiates the mouse TMEM16A chloride channel; HEK293 TMEM16A/YFP-H148Q/I152L, iodide quench fluorescence; hits give low values; B-score at 10 µM; Q8BHY3; 340,000 tested, 0.3% active; AID 623877;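 active means fluorescence-ratio B-score plate-corrected deviation score at least 3 library SD below zero, with starting fluorescence score within 5 deviations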;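 further: channel opened by trigger with iodide after compound preincubation; score built on the fluorescence ratio of max minus min over baseline; more negative score means more quench and so TMEM16A activation or potentiation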
CHT PAM: allosterically activates the human high affinity choline transporter | B-score at 10 µM | Q9GZV3 | CHT-expressing cells, membrane potential dye, choline EC20; hits give high values; LV-AA mutant CHT in HEK293 cells | 310,000 tested, 0.49% active;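 active means initial fluorescence not abnormally high and integrated response B-score, plate-corrected, over 3 SD above library mean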
ANO1 block: blocks the mouse calcium-activated chloride channel TMEM16A; HEK293 TMEM16A/YFP iodide influx fluorescence, ionomycin; normalized B-score (activity score, 25-100; higher = stronger inhibition) at 10 µM; 310,000 tested, 1.2% active; AID 588511;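 active means ratio plate-corrected score three or more library SD toward inhibition, starting fluorescence score within five deviations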;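 further: score derived from kinetic fluorescence span divided by baseline fluorescence per well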
TMEM16A reconf: TMEM16A (mouse) chloride channel inhibition, re-confirmation | shares compounds with ANO1 block | HEK293 TMEM16A/YFP-H148Q, iodide quench fluorescence; ionomycin added to raise cell calcium | inhibition, % at 10 µM | 2,300 tested, 39% active | AID 652189;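 active means mean duplicate percent inhibition, scaled so buffer wells are 0 and the reference blocker 100, over three buffer SD above buffer mean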
HEK293 Ca mobil: counter-screen for TMEM16A inhibitors: effect on calcium mobilization. shares compounds with ANO1 block. TMEM16A/YFP HEK293, Fluo4 calcium mobilization. calcium response (% of ionomycin), % at 10 µM. 2,300 tested, 2% active. AID 652231;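 active means duplicate-averaged calcium signal over 20% of the ionomycin maximum, relative to buffer baseline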;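 further: each well's signal is peak minus trough fluorescence divided by its pre-addition baseline; 0% = buffer wells and 100% = ionomycin wells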
Parental YFP cnt: counter-screen for TMEM16A inhibitors: effect in parental YFP-HEK293 cells | iodide YFP quench, ionomycin | shares compounds with ANO1 block | AID 652233 | 2,300 tested, under 10 active | YFP ratio F(max-min)/F0 at 10 µM;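 active means yellow fluorescent protein signal ratio exceeding the buffer control mean by over 5 SD of those controls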;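 further: ratio is mean of duplicate wells from kinetic YFP trace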
ClC-1 rat inh: blocks the rat ClC-1 voltage-dependent chloride channel. shares compounds with ANO1 block. CHO ClC-1-YFP, iodide influx fluorescence quench; iodide control reads 0, buffer control 100. ratio percent, % at 10 µM. 2,300 tested, under 10 active;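 active means duplicate-mean ratio percent above the mean of iodide-only control wells, which defines zero, plus 5 of their SD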;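 further: higher percent means stronger block of ClC-1 iodide influx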
* marks the source's active call; other numbers are inactive results; i = inactive; · = no result shown.

SMILES | CHT inh | IDE act | IDE cell inh | TMEM16A act | CHT PAM | ANO1 block | TMEM16A reconf | HEK293 Ca mobil | Parental YFP cnt | ClC-1 rat inh
CCOc1ccc(Nc2nc(NCCN3CCOCC3)nc(OC)n2)cc1 | i | -1.2 | -7.6 | i | i | 100* | i | i | -0.942 | -9.5
Cc1cc(NNC(=O)c2cccc(C(F)(F)F)c2)nc2c1c(C)nn2C | i | 1.0 | 5.8 | i | i | 25* | i | i | -1.07 | -19.0
CC(C)(C)c1cc(-c2ccccc2)n[nH]1 | i | 1.4 | 2.5 | i | i | i | · | · | · | ·
COc1ccc(S(=O)(=O)NNC(=O)c2ccc(-n3c(C)ccc3C)cc2)cc1 | i | · | 3.7 | i | i | i | · | · | · | ·
COc1ccc(OC)c(-c2cc(C3CCN(c4cc(Cl)nc(N)n4)CC3)[nH]n2)c1 | i | -8.1 | 7.0 | i | i | 100* | i | i | -1.24 | -19.5
Cc1cc(C)n(S(=O)(=O)c2ccccc2[N+](=O)[O-])n1 | i | 2.0 | 1.2 | i | i | i | · | · | · | ·
COc1ccc(N2CC(O)=C(c3n(C)c4ccccc4[n+]3C)C2=N)cc1 | i | -3.6 | 5.5 | i | i | 25* | i | i | -1.11 | -4.5
O=S(=O)(Nc1nc(-c2ccccc2)cs1)c1cc(Cl)ccc1Cl | i | 4.4 | -9.3 | i | i | 25* | 24.0%* | i | -1.06 | -9.5
O=C1CC(N2CCN(c3ccc(Cl)cc3)CC2)C(=O)N1c1ccc(F)cc1 (centres undefined) | i | 4.8 | -4.8 | i | i | i | · | · | · | ·
COc1ccc(N2Nc3n[nH]c(N)c3N2)cc1 | i | 1.2 | 3.7 | i | i | i | i | i | -1.07 | -4.5
CNC(=O)COC(=O)c1ccc2c(c1)NC(=O)C1CCCN21 (centres undefined) | i | · | 4.7 | · | i | i | · | · | · | ·
COc1cc(OC)c(C(=O)Nc2ncn[nH]2)cc1OC | i | -4.8 | -1.5 | i | i | 100* | i | i | -1.26 | -3.0
Cc1ccc(-c2csc3ncn(CC#N)c(=O)c23)cc1C | i | 3.0 | 1.9 | i | i | i | · | · | · | ·
O=C(Nc1cccc(S(=O)(=O)N2CCCCC2)c1)Nc1ccc(Cl)cc1Cl | i | 0.3 | -1.3 | i | i | 100* | i | i | -0.891 | -17.5
CSc1ccccc1NC(=O)c1ccc(N2CCCC2=O)cc1 | · | 3.7 | -2.0 | i | · | · | · | · | · | ·
CCCOC(=O)c1ccc(NC(=O)CSC2=Nc3ccccc3C3CC=NN23)cc1 (centres undefined) | i | -5.3 | -1.6 | i | i | 100* | i | i | -1.03 | -8.0
CCN1CCc2c(sc(NC(=O)Cc3ccccc3)c2C(N)=O)C1 | i | 4.4 | -0.4 | i | i | i | · | · | · | ·
CCOC(=O)CN1C(=O)N(CC(=O)OCC)C(c2ccccc2)(c2ccccc2)C1=O | i | 5.1 | -6.8 | i | i | i | · | · | · | ·
O=C(Nn1c(O)c(C=C2N=c3ccccc3=N2)sc1=S)c1cccc(Cl)c1 | i | -10.2 | 5.0 | i | i | 25* | i | i | -0.812 | -6.0
Cc1nc2ccc(NS(=O)(=O)c3ccccc3Cl)cc2s1 | · | 6.3 | 0.8 | i | · | · | · | · | · | ·
Cc1cccc(N2C(=O)c3cccc4cccc(c34)C2=O)c1 | i | 2.2 | 5.3 | i | i | i | · | · | · | ·
O=C(c1cc(COc2ccc(F)cc2Cl)on1)N1CCCCCC1 | i | -5.2 | 1.7 | i | i | i | · | · | · | ·
